High-throughput results as filed in PubChem.
Shown are actives, neighbours in structure and some others; about 3.1% of the full set was active somewhere.
Peg3 prom inh-1: Peg3 promoter activity inhibition. HeLa PEG-Prom luciferase reporter, luminescence, overnight. inhibition, % at 20 µM. 1.7% of 360,000 active. AID 588405;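 active = inhibition of at least 50% at 20 µM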
HIF-2a block: HIF-2a inhibition | 786-0 RCC cells HIF-2a reporter, luciferase luminescence, overnight | inhibition, % at 18.8 µM | 0.72% of 360,000 active | AID 624352;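 active = inhibition of the luminescence signal of 40% or more relative to plate controls, in a single-dose primary screen at 18.75 µM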
PPC-1+TRAIL kill: kills PPC-1 cancer cells in the presence of TRAIL; cell killing (% activity), % at 4 µM or 5 µM; AID 1443; 0.41% of 220,000 active; PPC-1 cells + TRAIL, ATPLite viability luminescence;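 active = cell killing above 50% in the first pass at 4 µM, then a duplicate retest at 5 µM averaging 50% or more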;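 note: plate controls were cells with TRAIL plus DMSO for no effect and medium-only wells lacking cells for full effect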
KKLEB cytotox: reduces viability of KKLEB cystic fibrosis airway cells. AID 602141. KKLEB CF airway cells viability, ATPlite luminescence, overnight; active compounds read low; cells stimulated with P. aeruginosa culture filtrate. activity change (cytotoxicity), % at 5 µM. 0.36% of 360,000 active;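 active = corrected activity change at or below -50% at 5 µM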
CF NFkB inh: blocks PAF-induced NF-kB reporter in cystic fibrosis cells | inhibition, % at 5 µM | 0.86% of 360,000 active | AID 588850 | KKLEB NF-kB-GFP reporter, GFP fluorescence overnight;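 active = at least 50% inhibition at 5 µM, scaled per plate between neutral and stimulator controls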;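 note: PAF is a Pseudomonas aeruginosa culture filtrate used as stimulus; plate controls were PAF-stimulated DMSO wells for no effect and unstimulated DMSO wells for full effect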
C8 TRAIL sens: sensitizes caspase-8 expressing cells to TRAIL | NB7+C8 cells + TRAIL, ATPlite viability luminescence | inhibition (viability loss, TRAIL sensitization), % at 10 µM | 1% of 360,000 active;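 active = compounds causing at least 50% loss of cell viability in the single-dose screen, relative to plate controls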
Peg3 prom inh-2: Peg3 promoter inhibition confirmation; shares compounds with Peg3 prom inh-1; HeLa PEG-Prom luciferase reporter, luminescence, overnight; inhibition, % at 20 µM; 84% of 1,300 active;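 active = at 20 µM dose, 40% or more inhibition averaged across four replicates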
CF NFkB conf: confirmation of cystic fibrosis induced NF-kB inhibitors; inhibition, % at 5 µM; shares compounds with CF NFkB inh; KKLEB CF airway cells, PAF-induced NF-kB-GFP fluorescence, overnight; 64% of 1,300 active; in the data active = inhibition above about 40%;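 note: stimulus PAF is a Pseudomonas aeruginosa filtrate and not platelet activating factor; plate controls were DMSO wells with stimulus for no effect and unstimulated DMSO wells for full effect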
HIF-2a conf: HIF-2a inhibition, single concentration confirmation; 56% of 1,800 active; AID 651580; 786-0 RCC cells, HIF-2a luciferase reporter luminescence, overnight; inhibition, % at 18.8 µM; shares compounds with HIF-2a block;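 active = mean inhibition across four replicates of at least 40 percent at the single tested concentration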
HIF-1a cs: HIF-1a inhibition counter-screen for HIF-2a hits | shares compounds with HIF-2a block | MiaPaCa-2 HIF-1a luciferase reporter, desferoxamine, overnight | inhibition, % at 18.8 µM | 72% of 1,800 active | AID 651589;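 active = mean inhibition of the reporter signal across four replicates at the single tested dose of 50% or more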
* marks the source's active call; other numbers are inactive results.

What do the screens show for `CCCCN(C(=O)c1ccc(N(C)S(=O)(=O)c2ccc(C)cc2)cc1)c1c(N)n(CC(C)C)c(=O)[nH]c1=O`?
Peg3 prom inh-1: 7; HIF-2a block: 3; KKLEB cytotox: 3; CF NFkB inh: 6; C8 TRAIL sens: -6

What do the screens show for `COc1ccc(Nc2nccc(-c3cccc(N)c3)n2)cc1`?
Peg3 prom inh-1: 73*; HIF-2a block: -195; KKLEB cytotox: 20; CF NFkB inh: 71*; C8 TRAIL sens: 28; Peg3 prom inh-2: -117; CF NFkB conf: 94*

Results for Cn1c(-c2nonc2N)nc2ccccc21 ?
Peg3 prom inh-1: -23; HIF-2a block: -21; KKLEB cytotox: 6; CF NFkB inh: -18; C8 TRAIL sens: -5

What do the screens show for `Cc1ccc(C(C)C)c(OCC(=O)NS(=O)(=O)c2ccc(Cl)cc2)c1`?
Peg3 prom inh-1: 21; HIF-2a block: 3; KKLEB cytotox: -9; CF NFkB inh: 7; C8 TRAIL sens: 10

How did COC(=O)Nc1ccc2c(c1)N(C(=O)CCCl)c1ccccc1S2 do in these assays?
Peg3 prom inh-1: 30; HIF-2a block: 34; KKLEB cytotox: 0; CF NFkB inh: 3; C8 TRAIL sens: -19

Results for COc1cccc(OC)c1C(=O)Nc1cc(C)nn1-c1nc2ccccc2[nH]1 ?
Peg3 prom inh-1: 54*; HIF-2a block: -34; PPC-1+TRAIL kill: 0; KKLEB cytotox: -17; CF NFkB inh: 78*; C8 TRAIL sens: -15; Peg3 prom inh-2: 71*; CF NFkB conf: 53*

How did Cc1ccc(-c2nnc(-c3ccccc3)c(-c3ccccc3)n2)cc1 do in these assays?
Peg3 prom inh-1: -23; HIF-2a block: -62; PPC-1+TRAIL kill: 9; KKLEB cytotox: 17; CF NFkB inh: 5; C8 TRAIL sens: 0

Results for CCCn1c(C)cc(C(=O)CN2C(=O)c3ccccc3S2(=O)=O)c1C ?
Peg3 prom inh-1: 89*; HIF-2a block: 91*; KKLEB cytotox: 6; CF NFkB inh: -1; C8 TRAIL sens: 58*; Peg3 prom inh-2: 87*; HIF-2a conf: 95*; HIF-1a cs: 95*

What do the screens show for `CC(C)(C)c1ccc(C(=O)O/N=C(\N)c2ccccn2)cc1`?
Peg3 prom inh-1: 111*; HIF-2a block: 82*; KKLEB cytotox: -38; CF NFkB inh: 47; C8 TRAIL sens: 98*; Peg3 prom inh-2: 99*; HIF-2a conf: 85*; HIF-1a cs: 84*

Results for O=C(NC1CCCCC1)C(c1ccccc1)N(C(=O)c1csnn1)C1CCCC1 (configuration not stated) ?
Peg3 prom inh-1: 19; HIF-2a block: 14; KKLEB cytotox: -5; CF NFkB inh: 8; C8 TRAIL sens: -4

Results for CSCc1ccc(C(=O)NC(C)c2cnn(-c3ccccn3)c2C)o1 (configuration not stated) ?
Peg3 prom inh-1: -63; HIF-2a block: -93; KKLEB cytotox: 3; CF NFkB inh: 8; C8 TRAIL sens: 13

Results for CC(=O)c1ccc(-c2cnc3c(NC=O)cc(-c4ccccc4Oc4ccccc4)cn23)cc1 ?
Peg3 prom inh-1: 55*; HIF-2a block: 24; KKLEB cytotox: -27; CF NFkB inh: 58*; C8 TRAIL sens: 10; Peg3 prom inh-2: 63*; CF NFkB conf: 45*

Results for COc1cc(C(=O)/C=C/c2cccnc2)c([N+](=O)[O-])cc1OC ?
Peg3 prom inh-1: 69*; HIF-2a block: 89*; KKLEB cytotox: -12; CF NFkB inh: 46; C8 TRAIL sens: 8; Peg3 prom inh-2: 96*; HIF-2a conf: 73*; HIF-1a cs: 96*
